Test results: PubChem BioAssay (NCI)
The panel holds about 83,000 compounds, 20% with a hit somewhere; the sample as a whole holds those more often.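 Method: cells in 96-well plates; compound added at one concentration; 48 h incubation; percent growth measured; values under 10 scored active.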 Values without a mark were called inactive. Activity calls are given as the source filed them.

Assays:
Assay in all cases: NCI-60 one-dose screen, 48 h (100 = growth as untreated, 0 = no growth, -100 = all killed)
K-562 leukemia = details: 10 µM unless noted
MALME-3M melanoma = details: 10 µM unless noted
MDA-MB-231 breast = details: 10 µM unless noted
SF-268 CNS = details: 10 µM unless noted
SF-539 CNS = details: 10 µM unless noted
UACC-257 melanoma = details: 10 µM unless noted
M14 melanoma = details: 10 µM unless noted
HCT-15 colon = details: 10 µM unless noted
HT29 colon = details: 10 µM unless noted
SNB-75 CNS = details: 10 µM unless noted
SNB-19 CNS = details: 10 µM unless noted
U251 CNS = details: 10 µM unless noted
PC-3 prostate = details: 10 µM unless noted
SK-MEL-5 melanoma = details: 10 µM unless noted
UACC-62 melanoma = details: 10 µM unless noted
LOX IMVI melanoma = details: 10 µM unless noted
SK-MEL-28 melanoma = details: 10 µM
SK-MEL-2 melanoma = details: 10 µM unless noted
SF-295 CNS = details: 10 µM unless noted
RXF 393 renal = details: 10 µM unless noted

Structure (SMILES)	growth (K-562 leukemia) [%]	growth (MALME-3M melanoma)	growth (MDA-MB-231 breast) [%]	growth (SF-268 CNS) [%]	growth (SF-539 CNS)	growth (UACC-257 melanoma) [%]	growth (M14 melanoma) [%]	growth (HCT-15 colon) [%]	growth (HT29 colon)	growth (SNB-75 CNS)	growth (SNB-19 CNS) [%]	growth (U251 CNS) [%]	growth (PC-3 prostate)	growth (SK-MEL-5 melanoma)	growth (UACC-62 melanoma) [%]	growth (LOX IMVI melanoma) [%]	growth (SK-MEL-28 melanoma) [%]	growth (SK-MEL-2 melanoma)	growth (SF-295 CNS)	growth (RXF 393 renal) [%]
COc1ccc(-n2c(C(O)c3ccccc3)n[nH]c2=S)cc1 (stereo not given)	99.3	94.9%	92.2	95.9	101%	90.4	90	107	113%	89.6%	99.7	91.2	120%	107%	88.2	91.4	115	96.7%		
COc1ccccc1C(=O)/C=C/c1ccccc1	23.1	99.1%	97.6	80	91.6%	92.6	103	53.3		88.5%	82.8	43.8	75.3%		85.2	76.2	105	104%	89.9%	
Cc1ccc(S(=O)c2ccc([N+](=O)[O-])c3nonc23)cc1 (stereo not given)	38.9	81.2%		105	106%	100	104	66.5	93.8%	112%	117	96.4	92.6%	100%	108		105	112%	119%	111
CSc1nc2c(c(=O)[nH]1)N=C1c3ccccc3C(=O)C1C(c1ccc(F)cc1)N2 (stereo not given)	62.8	56.1%	93.3	65.5	68.7%	79.1	43.4	46.1	18%	26.8%	61.6	58.8	69.3%	39.8%	43.1	62	83.5	72.1%	-29% (active)	
N#C/C(=C\c1c(-c2ccccc2)[nH]c2ccccc12)S(=O)(=O)c1ccccc1	17.5	76.5%	47.2	53	-20.1% (active)	73.8	42.8	44.1	18.3%	12.4%	40.3	33.4	5.37% (active)	11.6%	34.3	42.7	52.4	46.6%	25.7%	
COc1cc(C#N)cc2[nH]c(=O)oc12	123	89.8%		100	101%	106	102	95.6	106%	71.9%	106	92.4	102%	96.7%		111	107	106%	92.4%	128
O=C(Nc1ccc(Cl)cc1)c1cc2ccccc2cc1OP(=O)(O)O	27.1	-16.3% (active)	55.5	32	32.1%	15.7	31.9	23.2	103%	24.2%	21.6	18.8	24.6%	3.56% (active)	35.4	22.9	35.9	7.63% (active)	-7.61% (active)	
CCOC(=O)c1c2c(n3cccc(Cl)c13)C(=O)c1ncccc1C2=O	62.3	42.7%	24.9	41.1	77.2%	60.8	22.6	25.6	69.3%	78.2%	45.9	36	53%		55.9	27.3	87.5	103%	63.9%	
CCn1c(-c2nonc2Nc2ccc(OC)cc2)nc2ccccc21	118	120%		110	107%	104	104	97.7	102%	91.6%	111	101	107%	104%	96.2	107	107	105%	132%	120
CC(=O)SC1CC(=O)C=C2CCC3C4CCC(=O)OC4(C)CCC3C21C (stereo not given)	103	195%		105	94.9%	100	97.7	106	101%	84.2%		99.4	94%			97.8	120	106%		
COc1cc([C@@H]2NC(=O)NC(C)=C2C(=O)Nc2nc(-c3ccc(Cl)cc3)cs2)ccc1O	99.9	95.4%	92.6	94	95.7%	104	94.2	100	108%	87.3%	113	97.9	88.9%		91.6	94.2	110	105%	98.2%	
COc1ccc(C2Nc3nc(OC)n(C)c(=O)c3N=C3c4ccccc4C(=O)C32)cc1 (stereo not given)	83.8	117%	92.2	81	89.8%	127	92.4	88.3	113%	77.4%	91.8	90.8	87.8%	95%	93.1	87.7	106	89.7%	6.96% (active)	
COC(=O)/C(=C\c1c(-c2ccccc2)[nH]c2ccccc12)S(C)(=O)=O	17.2	74.1%	49.7	26.8	4.74% (active)	67.4	14.9	34.5	8.37% (active)	-4.33% (active)	37.6	26.4	25.6%	14.3%	37.1	45.1	36.1	39.1%	32%	
COc1ccc(-c2nsc3c2NC(=O)CC3c2ccsc2)cc1 (stereo not given)	13.3	43.6%		47.1	-7.51% (active)	77.3	18	13.8	0.633% (active)	10.4%	50	20.4	24.3%	22%	24.9	33.4	42.7	45.5%	2.29% (active)	18
O=CCCCC(O)C=O (stereo not given)	103	104%	115	106	105%	106		108	111%	97.7%	106		103%		109	97.9		105%		102
CSc1nc2c(c(=O)[nH]1)N=C1c3ccccc3C(=O)C1C(c1ccccc1)N2 (stereo not given)	34.8	34.8%	82.6	47.9	25.6%	74.5	29.4	36.8	5.89% (active)	34.3%	39.8	37.5	54.5%	16.1%	37.8	51.9	54	59%		
N#CC(C#N)=Cc1c(-c2ccccc2)[nH]c2ccccc12	12.7	81.3%	50.2	44.6	-11.7% (active)	52.3	27.7	35.3		2.62% (active)	37.8	32.1	9.36% (active)	14.9%	32.2	48.3	42.7	45.7%	31.6%	
